In paper PMC12529666, “Dysregulation of AGO2-miRNA dynamics underlies the AGO2-associated Lessel–Kreienkamp syndrome”:

B1: ACACTTCA (ssRNA)
RNA 1: GAGUUCUACAGUCCGACGAUCCCAACACACUUCACACCUGGAAUUCUCGGGUGCCAA
RNA 2: UGGAGUGUGACAAUGGUGUUUG
DNA 1: GATCGTCGGACTGTAGAACTC
DNA 2: TTGGCACCCGAGAATTCCA
modifications: constant regions annealed to DNA blockers; guide miR-122 5' phosphate
B2: GCACTCTA (ssRNA)
RNA 1: GAGUUCUACAGUCCGACGAUCCCAACGCACUCUACACCUGGAAUUCUCGGGUGCCAA
RNA 2: UGGAGUGUGACAAUGGUGUUUG
DNA 1: GATCGTCGGACTGTAGAACTC
DNA 2: TTGGCACCCGAGAATTCCA
modifications: constant regions annealed to DNA blockers; guide miR-122 5' phosphate
B3: ACGTCTCA (ssRNA)
RNA 1: GAGUUCUACAGUCCGACGAUCCCAACACGUCUCACACCUGGAAUUCUCGGGUGCCAA
RNA 2: UGGAGUGUGACAAUGGUGUUUG
DNA 1: GATCGTCGGACTGTAGAACTC
DNA 2: TTGGCACCCGAGAATTCCA
modifications: constant regions annealed to DNA blockers; guide miR-122 5' phosphate
B4: ACATTTCA (ssRNA)
RNA 1: GAGUUCUACAGUCCGACGAUCCCAACACAUUUCACACCUGGAAUUCUCGGGUGCCAA
RNA 2: UGGAGUGUGACAAUGGUGUUUG
DNA 1: GATCGTCGGACTGTAGAACTC
DNA 2: TTGGCACCCGAGAATTCCA
modifications: constant regions annealed to DNA blockers; guide miR-122 5' phosphate
B5: GCACCCCA (ssRNA)
RNA 1: GAGUUCUACAGUCCGACGAUCCCAACGCACCCCACACCUGGAAUUCUCGGGUGCCAA
RNA 2: UGGAGUGUGACAAUGGUGUUUG
DNA 1: GATCGTCGGACTGTAGAACTC
DNA 2: TTGGCACCCGAGAATTCCA
modifications: constant regions annealed to DNA blockers; guide miR-122 5' phosphate
B6: GCATTTCA (ssRNA)
RNA 1: GAGUUCUACAGUCCGACGAUCCCAACGCAUUUCACACCUGGAAUUCUCGGGUGCCAA
RNA 2: UGGAGUGUGACAAUGGUGUUUG
DNA 1: GATCGTCGGACTGTAGAACTC
DNA 2: TTGGCACCCGAGAATTCCA
modifications: constant regions annealed to DNA blockers; guide miR-122 5' phosphate
B7: ACGCCTCA (ssRNA)
RNA 1: GAGUUCUACAGUCCGACGAUCCCAACACGCCUCACACCUGGAAUUCUCGGGUGCCAA
RNA 2: UGGAGUGUGACAAUGGUGUUUG
DNA 1: GATCGTCGGACTGTAGAACTC
DNA 2: TTGGCACCCGAGAATTCCA
modifications: constant regions annealed to DNA blockers; guide miR-122 5' phosphate
B8: GCACCTCA (ssRNA)
RNA 1: GAGUUCUACAGUCCGACGAUCCCAACGCACCUCACACCUGGAAUUCUCGGGUGCCAA
RNA 2: UGGAGUGUGACAAUGGUGUUUG
DNA 1: GATCGTCGGACTGTAGAACTC
DNA 2: TTGGCACCCGAGAATTCCA
modifications: constant regions annealed to DNA blockers; guide miR-122 5' phosphate
B9: GTGCTCCA (ssRNA)
RNA 1: GAGUUCUACAGUCCGACGAUCCCAACGUGCUCCACACCUGGAAUUCUCGGGUGCCAA
RNA 2: UGGAGUGUGACAAUGGUGUUUG
DNA 1: GATCGTCGGACTGTAGAACTC
DNA 2: TTGGCACCCGAGAATTCCA
modifications: constant regions annealed to DNA blockers; guide miR-122 5' phosphate
B10: ATGCTCCG (ssRNA)
RNA 1: GAGUUCUACAGUCCGACGAUCCCAACAUGCUCCGCACCUGGAAUUCUCGGGUGCCAA
RNA 2: UGGAGUGUGACAAUGGUGUUUG
DNA 1: GATCGTCGGACTGTAGAACTC
DNA 2: TTGGCACCCGAGAATTCCA
modifications: constant regions annealed to DNA blockers; guide miR-122 5' phosphate
B11: GCATTCCA (ssRNA)
RNA 1: GAGUUCUACAGUCCGACGAUCCCAACGCAUUCCACACCUGGAAUUCUCGGGUGCCAA
RNA 2: UGGAGUGUGACAAUGGUGUUUG
DNA 1: GATCGTCGGACTGTAGAACTC
DNA 2: TTGGCACCCGAGAATTCCA
modifications: constant regions annealed to DNA blockers; guide miR-122 5' phosphate
B12: ACATCCCA (ssRNA)
RNA 1: GAGUUCUACAGUCCGACGAUCCCAACACAUCCCACACCUGGAAUUCUCGGGUGCCAA
RNA 2: UGGAGUGUGACAAUGGUGUUUG
DNA 1: GATCGTCGGACTGTAGAACTC
DNA 2: TTGGCACCCGAGAATTCCA
modifications: constant regions annealed to DNA blockers; guide miR-122 5' phosphate
B13: GCACTCCG (ssRNA)
RNA 1: GAGUUCUACAGUCCGACGAUCCCAACGCACUCCGCACCUGGAAUUCUCGGGUGCCAA
RNA 2: UGGAGUGUGACAAUGGUGUUUG
DNA 1: GATCGTCGGACTGTAGAACTC
DNA 2: TTGGCACCCGAGAATTCCA
modifications: constant regions annealed to DNA blockers; guide miR-122 5' phosphate
B14: ATGTCCCA (ssRNA)
RNA 1: GAGUUCUACAGUCCGACGAUCCCAACAUGUCCCACACCUGGAAUUCUCGGGUGCCAA
RNA 2: UGGAGUGUGACAAUGGUGUUUG
DNA 1: GATCGTCGGACTGTAGAACTC
DNA 2: TTGGCACCCGAGAATTCCA
modifications: constant regions annealed to DNA blockers; guide miR-122 5' phosphate
B15: GTATTCCA (ssRNA)
RNA 1: GAGUUCUACAGUCCGACGAUCCCAACGUAUUCCACACCUGGAAUUCUCGGGUGCCAA
RNA 2: UGGAGUGUGACAAUGGUGUUUG
DNA 1: GATCGTCGGACTGTAGAACTC
DNA 2: TTGGCACCCGAGAATTCCA
modifications: constant regions annealed to DNA blockers; guide miR-122 5' phosphate
B16: ATACTTCA (ssRNA)
RNA 1: GAGUUCUACAGUCCGACGAUCCCAACAUACUUCACACCUGGAAUUCUCGGGUGCCAA
RNA 2: UGGAGUGUGACAAUGGUGUUUG
DNA 1: GATCGTCGGACTGTAGAACTC
DNA 2: TTGGCACCCGAGAATTCCA
modifications: constant regions annealed to DNA blockers; guide miR-122 5' phosphate
B17: ACACCCTA (ssRNA)
RNA 1: GAGUUCUACAGUCCGACGAUCCCAACACACCCUACACCUGGAAUUCUCGGGUGCCAA
RNA 2: UGGAGUGUGACAAUGGUGUUUG
DNA 1: GATCGTCGGACTGTAGAACTC
DNA 2: TTGGCACCCGAGAATTCCA
modifications: constant regions annealed to DNA blockers; guide miR-122 5' phosphate
B18: ATATCTCA (ssRNA)
RNA 1: GAGUUCUACAGUCCGACGAUCCCAACAUAUCUCACACCUGGAAUUCUCGGGUGCCAA
RNA 2: UGGAGUGUGACAAUGGUGUUUG
DNA 1: GATCGTCGGACTGTAGAACTC
DNA 2: TTGGCACCCGAGAATTCCA
modifications: constant regions annealed to DNA blockers; guide miR-122 5' phosphate
B19: ATACCTCA (ssRNA)
RNA 1: GAGUUCUACAGUCCGACGAUCCCAACAUACCUCACACCUGGAAUUCUCGGGUGCCAA
RNA 2: UGGAGUGUGACAAUGGUGUUUG
DNA 1: GATCGTCGGACTGTAGAACTC
DNA 2: TTGGCACCCGAGAATTCCA
modifications: constant regions annealed to DNA blockers; guide miR-122 5' phosphate

What follows are binders tested against AGO2 WT (phosphosite mutant background) (Homo sapiens, UniProt Q9UKV8 1-859, S387D;S824A;S828D;S831D;S834A) (assay: RNA Bind-n-Seq (nitrocellulose filter binding and sequencing); miR-122 guide loaded in AGO2; 60 min incubation; 30 mM Tris pH 8.0, 100 mM potassium acetate, 2 mM magnesium acetate, 0.5 mM TCEP, 0.005% NP-40, 0.01 mg/ml yeast tRNA; 3 nM AGO2-miR-122, 100 nM RNA library; 60; high values mean tight binding). Conditions: protein: recombinant; tags: His6 (N-terminal, pFastBac HTA).
Outline: (§1)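 His-tagged AGO2 was expressed in Sf9 insect cells by baculovirus, loaded with a synthetic guide RNA, and purified by Ni-NTA and a biotinylated capture oligo. Bound RNA was extracted, reverse-transcribed, barcode-amplified and Illumina-sequenced. Fold enrichment is each sequence's read fraction divided by its input-library read fraction.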

Chain of AGO2 WT (phosphosite mutant background) (Q9UKV8 whole entry S387D/S824A/S828D/S831D/S834A): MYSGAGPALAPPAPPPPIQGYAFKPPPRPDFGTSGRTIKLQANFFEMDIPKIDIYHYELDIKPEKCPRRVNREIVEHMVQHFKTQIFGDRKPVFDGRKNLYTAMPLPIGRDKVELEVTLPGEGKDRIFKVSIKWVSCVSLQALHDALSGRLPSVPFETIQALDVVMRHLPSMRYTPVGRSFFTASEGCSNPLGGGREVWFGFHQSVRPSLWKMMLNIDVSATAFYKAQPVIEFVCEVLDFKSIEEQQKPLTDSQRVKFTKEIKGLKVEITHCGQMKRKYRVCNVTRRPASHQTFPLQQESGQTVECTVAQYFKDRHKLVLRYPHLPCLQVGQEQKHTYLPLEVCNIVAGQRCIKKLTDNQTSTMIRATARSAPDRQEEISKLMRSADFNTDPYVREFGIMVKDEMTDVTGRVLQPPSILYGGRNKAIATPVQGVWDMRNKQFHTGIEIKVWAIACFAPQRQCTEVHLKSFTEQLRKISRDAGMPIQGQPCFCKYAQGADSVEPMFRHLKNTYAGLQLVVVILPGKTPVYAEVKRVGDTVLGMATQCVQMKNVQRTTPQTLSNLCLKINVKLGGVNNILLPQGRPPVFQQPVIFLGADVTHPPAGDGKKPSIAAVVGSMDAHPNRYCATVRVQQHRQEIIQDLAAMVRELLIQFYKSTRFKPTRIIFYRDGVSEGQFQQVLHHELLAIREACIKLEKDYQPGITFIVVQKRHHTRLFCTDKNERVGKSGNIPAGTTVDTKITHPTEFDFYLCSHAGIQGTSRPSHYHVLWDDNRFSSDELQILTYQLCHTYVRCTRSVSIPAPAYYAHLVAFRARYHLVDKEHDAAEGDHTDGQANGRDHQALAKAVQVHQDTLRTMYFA

Row | Binder | binding signal
1 | B1 | 0.24 fold enrichment over input
2 | B2 | 0.168 fold enrichment over input
3 | B3 | 0.177 fold enrichment over input
4 | B4 | 0.235 fold enrichment over input
5 | B5 | 0.164 fold enrichment over input
6 | B6 | 0.165 fold enrichment over input
7 | B7 | 0.15 fold enrichment over input
8 | B8 | 0.17 fold enrichment over input
9 | B9 | 0.17 fold enrichment over input
10 | B10 | 0.186 fold enrichment over input
11 | B11 | 0.182 fold enrichment over input
12 | B12 | 0.154 fold enrichment over input
13 | B13 | 85.3 fold enrichment over input
14 | B14 | 0.155 fold enrichment over input
15 | B15 | 0.18 fold enrichment over input
16 | B16 | 0.136 fold enrichment over input
17 | B17 | 0.142 fold enrichment over input
18 | B18 | 0.165 fold enrichment over input
19 | B19 | 0.138 fold enrichment over input

Each binder was assayed against AGO2 L192P (Homo sapiens, UniProt Q9UKV8 1-859, L192P;S387D;S824A;S828D;S831D;S834A) in the same assay as above. Conditions: protein: recombinant; tags: His6 (N-terminal, pFastBac HTA).
Outline: as §1

Chain of AGO2 L192P (Q9UKV8 whole entry L192P/S387D/S824A/S828D/S831D/S834A): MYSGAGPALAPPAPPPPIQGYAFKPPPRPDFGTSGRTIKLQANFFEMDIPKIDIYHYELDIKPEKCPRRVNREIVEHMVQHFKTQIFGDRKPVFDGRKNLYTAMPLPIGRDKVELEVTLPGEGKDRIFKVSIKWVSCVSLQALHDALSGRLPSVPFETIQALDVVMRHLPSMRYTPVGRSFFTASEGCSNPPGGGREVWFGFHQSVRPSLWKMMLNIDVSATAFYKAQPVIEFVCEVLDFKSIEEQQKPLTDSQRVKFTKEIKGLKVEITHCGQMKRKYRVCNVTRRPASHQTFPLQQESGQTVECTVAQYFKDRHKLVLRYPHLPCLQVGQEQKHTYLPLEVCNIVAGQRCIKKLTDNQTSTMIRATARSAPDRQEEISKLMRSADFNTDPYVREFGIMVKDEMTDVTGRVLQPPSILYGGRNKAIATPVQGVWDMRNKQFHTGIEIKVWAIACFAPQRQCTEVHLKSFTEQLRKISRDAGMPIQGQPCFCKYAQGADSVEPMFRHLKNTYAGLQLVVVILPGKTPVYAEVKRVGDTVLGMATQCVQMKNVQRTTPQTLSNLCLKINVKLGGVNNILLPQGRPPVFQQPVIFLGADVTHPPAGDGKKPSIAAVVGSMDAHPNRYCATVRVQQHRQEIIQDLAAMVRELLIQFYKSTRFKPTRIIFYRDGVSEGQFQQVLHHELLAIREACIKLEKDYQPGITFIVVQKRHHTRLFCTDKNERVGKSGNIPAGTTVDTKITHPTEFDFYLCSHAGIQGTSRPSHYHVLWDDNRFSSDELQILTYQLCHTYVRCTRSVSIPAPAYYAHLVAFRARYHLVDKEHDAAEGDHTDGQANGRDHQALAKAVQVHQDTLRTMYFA

Row | Binder | binding signal
20 | B1 | 0.941 fold enrichment over input
21 | B2 | 0.562 fold enrichment over input
22 | B3 | 0.659 fold enrichment over input
23 | B4 | 1.13 fold enrichment over input
24 | B5 | 0.6 fold enrichment over input
25 | B6 | 0.769 fold enrichment over input
26 | B7 | 0.597 fold enrichment over input
27 | B8 | 0.761 fold enrichment over input
28 | B9 | 0.594 fold enrichment over input
29 | B10 | 1.56 fold enrichment over input
30 | B11 | 0.661 fold enrichment over input
31 | B12 | 0.641 fold enrichment over input
32 | B13 | 60.8 fold enrichment over input
33 | B14 | 0.54 fold enrichment over input
34 | B15 | 0.545 fold enrichment over input
35 | B16 | 0.646 fold enrichment over input
36 | B17 | 0.6 fold enrichment over input
37 | B18 | 0.635 fold enrichment over input
38 | B19 | 0.642 fold enrichment over input

Each binder was assayed against AGO2 A367P (Homo sapiens, UniProt Q9UKV8 1-859, A367P;S387D;S824A;S828D;S831D;S834A) in the same assay as above. Conditions: protein: recombinant; tags: His6 (N-terminal, pFastBac HTA).
Outline: as §1

Chain of AGO2 A367P (Q9UKV8 whole entry A367P/S387D/S824A/S828D/S831D/S834A): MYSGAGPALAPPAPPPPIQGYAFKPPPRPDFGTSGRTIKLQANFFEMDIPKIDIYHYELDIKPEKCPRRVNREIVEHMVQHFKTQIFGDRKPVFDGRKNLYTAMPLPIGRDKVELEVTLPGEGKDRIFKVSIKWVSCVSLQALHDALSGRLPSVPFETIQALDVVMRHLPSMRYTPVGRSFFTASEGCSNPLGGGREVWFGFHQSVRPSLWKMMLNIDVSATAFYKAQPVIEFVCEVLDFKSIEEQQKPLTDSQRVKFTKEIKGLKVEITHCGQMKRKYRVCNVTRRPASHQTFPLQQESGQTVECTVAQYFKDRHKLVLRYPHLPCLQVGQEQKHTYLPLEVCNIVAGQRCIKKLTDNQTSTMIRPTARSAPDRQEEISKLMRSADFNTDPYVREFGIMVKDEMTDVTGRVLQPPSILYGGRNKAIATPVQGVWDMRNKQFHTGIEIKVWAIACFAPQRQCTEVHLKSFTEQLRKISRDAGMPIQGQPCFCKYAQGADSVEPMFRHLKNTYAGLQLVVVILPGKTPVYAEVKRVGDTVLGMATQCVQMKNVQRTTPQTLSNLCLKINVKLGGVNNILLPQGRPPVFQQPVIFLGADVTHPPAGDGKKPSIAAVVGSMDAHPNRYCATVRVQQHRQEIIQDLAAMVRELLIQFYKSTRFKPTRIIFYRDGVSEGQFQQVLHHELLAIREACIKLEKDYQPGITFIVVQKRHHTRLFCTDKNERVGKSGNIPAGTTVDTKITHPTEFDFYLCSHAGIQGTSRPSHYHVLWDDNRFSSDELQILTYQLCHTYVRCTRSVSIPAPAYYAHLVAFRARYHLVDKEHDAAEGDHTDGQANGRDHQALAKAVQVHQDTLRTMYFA

Row | Binder | binding signal
39 | B1 | 0.66 fold enrichment over input
40 | B2 | 0.306 fold enrichment over input
41 | B3 | 0.413 fold enrichment over input
42 | B4 | 0.727 fold enrichment over input
43 | B5 | 0.263 fold enrichment over input
44 | B6 | 0.434 fold enrichment over input
45 | B7 | 0.316 fold enrichment over input
46 | B8 | 0.505 fold enrichment over input
47 | B9 | 0.522 fold enrichment over input
48 | B10 | 1.45 fold enrichment over input
49 | B11 | 0.356 fold enrichment over input
50 | B12 | 0.325 fold enrichment over input
51 | B13 | 86.8 fold enrichment over input
52 | B14 | 0.303 fold enrichment over input
53 | B15 | 0.446 fold enrichment over input
54 | B16 | 0.396 fold enrichment over input
55 | B17 | 0.25 fold enrichment over input
56 | B18 | 0.396 fold enrichment over input
57 | B19 | 0.406 fold enrichment over input

Each binder was assayed against AGO2 T357M (Homo sapiens, UniProt Q9UKV8 1-859, T357M;S387D;S824A;S828D;S831D;S834A) in the same assay as above. Conditions: protein: recombinant; tags: His6 (N-terminal, pFastBac HTA).
Outline: as §1

Chain of AGO2 T357M (Q9UKV8 whole entry T357M/S387D/S824A/S828D/S831D/S834A): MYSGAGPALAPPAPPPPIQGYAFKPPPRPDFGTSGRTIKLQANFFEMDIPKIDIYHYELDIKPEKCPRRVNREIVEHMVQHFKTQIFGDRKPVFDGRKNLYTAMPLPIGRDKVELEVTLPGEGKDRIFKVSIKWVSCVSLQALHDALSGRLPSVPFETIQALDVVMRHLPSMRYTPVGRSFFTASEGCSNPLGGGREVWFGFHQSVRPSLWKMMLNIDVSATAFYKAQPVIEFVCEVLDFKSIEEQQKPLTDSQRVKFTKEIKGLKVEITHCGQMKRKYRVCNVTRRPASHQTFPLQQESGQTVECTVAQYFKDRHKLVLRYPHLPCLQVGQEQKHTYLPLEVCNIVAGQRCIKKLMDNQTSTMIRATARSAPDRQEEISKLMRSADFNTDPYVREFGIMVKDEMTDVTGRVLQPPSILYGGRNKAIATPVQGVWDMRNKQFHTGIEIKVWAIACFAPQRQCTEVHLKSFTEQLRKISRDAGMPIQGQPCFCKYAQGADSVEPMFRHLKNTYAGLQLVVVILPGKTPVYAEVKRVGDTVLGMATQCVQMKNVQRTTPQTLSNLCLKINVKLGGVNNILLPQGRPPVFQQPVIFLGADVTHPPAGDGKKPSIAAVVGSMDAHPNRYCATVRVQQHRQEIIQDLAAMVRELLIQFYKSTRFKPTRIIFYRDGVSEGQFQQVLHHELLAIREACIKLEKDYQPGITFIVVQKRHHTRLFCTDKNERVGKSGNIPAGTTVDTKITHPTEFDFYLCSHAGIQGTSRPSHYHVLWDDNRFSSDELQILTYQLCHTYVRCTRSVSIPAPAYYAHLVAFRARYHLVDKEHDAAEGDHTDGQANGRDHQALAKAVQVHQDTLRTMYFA

Row | Binder | binding signal
58 | B1 | 0.675 fold enrichment over input
59 | B2 | 0.561 fold enrichment over input
60 | B3 | 0.689 fold enrichment over input
61 | B4 | 0.709 fold enrichment over input
62 | B5 | 0.699 fold enrichment over input
63 | B6 | 0.679 fold enrichment over input
64 | B7 | 0.623 fold enrichment over input
65 | B8 | 0.643 fold enrichment over input
66 | B9 | 0.649 fold enrichment over input
67 | B10 | 0.527 fold enrichment over input
68 | B11 | 0.65 fold enrichment over input
69 | B12 | 0.628 fold enrichment over input
70 | B13 | 35.6 fold enrichment over input
71 | B14 | 0.599 fold enrichment over input
72 | B15 | 0.623 fold enrichment over input
73 | B16 | 0.62 fold enrichment over input
74 | B17 | 0.636 fold enrichment over input
75 | B18 | 0.657 fold enrichment over input
76 | B19 | 0.575 fold enrichment over input

What follows are binders tested against AGO2 F182del (Homo sapiens, UniProt Q9UKV8 1-859, S387D;S824A;S828D;S831D;S834A;del182-182) in the same assay as above. Conditions: protein: recombinant; tags: His6 (N-terminal, pFastBac HTA).
Outline: as §1

Chain of AGO2 F182del (Q9UKV8 other isoform, or with tags, fused parts or gaps S387D;S824A;S828D;S831D;S834A;del182-182): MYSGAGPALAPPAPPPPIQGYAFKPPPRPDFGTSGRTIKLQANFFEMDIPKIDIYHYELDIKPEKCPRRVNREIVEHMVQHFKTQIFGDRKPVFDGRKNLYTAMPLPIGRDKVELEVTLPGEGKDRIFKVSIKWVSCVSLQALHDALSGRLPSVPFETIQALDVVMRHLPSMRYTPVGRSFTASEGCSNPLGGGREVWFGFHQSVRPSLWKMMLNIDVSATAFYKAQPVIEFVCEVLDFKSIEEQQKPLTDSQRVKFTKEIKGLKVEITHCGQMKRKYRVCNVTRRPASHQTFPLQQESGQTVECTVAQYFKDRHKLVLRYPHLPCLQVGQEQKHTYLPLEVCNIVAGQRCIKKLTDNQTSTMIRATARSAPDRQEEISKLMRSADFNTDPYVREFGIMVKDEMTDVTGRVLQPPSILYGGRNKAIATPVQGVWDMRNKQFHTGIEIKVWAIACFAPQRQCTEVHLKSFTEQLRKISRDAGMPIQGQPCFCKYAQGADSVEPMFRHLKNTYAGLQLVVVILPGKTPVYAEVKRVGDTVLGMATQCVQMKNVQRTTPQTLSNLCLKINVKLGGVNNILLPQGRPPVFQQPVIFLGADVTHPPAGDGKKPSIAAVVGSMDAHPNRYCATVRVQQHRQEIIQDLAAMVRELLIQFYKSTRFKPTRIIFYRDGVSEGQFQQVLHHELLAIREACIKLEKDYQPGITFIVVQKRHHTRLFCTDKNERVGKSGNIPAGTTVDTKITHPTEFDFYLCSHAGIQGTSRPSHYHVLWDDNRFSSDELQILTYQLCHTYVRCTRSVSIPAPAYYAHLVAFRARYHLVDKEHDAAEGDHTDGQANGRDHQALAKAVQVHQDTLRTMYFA

Row | Binder | binding signal
77 | B1 | 2.79 fold enrichment over input
78 | B2 | 0.786 fold enrichment over input
79 | B3 | 1.38 fold enrichment over input
80 | B4 | 4.77 fold enrichment over input
81 | B5 | 0.666 fold enrichment over input
82 | B6 | 1.83 fold enrichment over input
83 | B7 | 0.822 fold enrichment over input
84 | B8 | 2.01 fold enrichment over input
85 | B9 | 0.604 fold enrichment over input
86 | B10 | 1.55 fold enrichment over input
87 | B11 | 1.01 fold enrichment over input
88 | B12 | 1.11 fold enrichment over input
89 | B13 | 69.5 fold enrichment over input
90 | B14 | 0.697 fold enrichment over input
91 | B15 | 0.898 fold enrichment over input
92 | B16 | 1.33 fold enrichment over input
93 | B17 | 0.799 fold enrichment over input
94 | B18 | 1.42 fold enrichment over input
95 | B19 | 1.82 fold enrichment over input
